Counter-ions that a name gives are not always drawn. The full ranking holds about 2,800 compounds; the median of “cell viability relative to vehicle” is about 0.98, and the lowest 2% start at about 0.45. Many of the other results were omitted from the sample, so the lowest values are more common in it than they were.
These molecules were tested on NCI-H2228 alectinib-DTP (assay: cell viability relative to vehicle (fraction of vehicle); NCI-H2228 is an ALK-positive lung cancer line and DTP means drug-tolerant persister; higher = less growth inhibition). Details: 100 nM; treatment time 6 days.
How it was run: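 Each value is viability relative to vehicle-treated cells, measured as ATP with the CellTiter-Glo 3D Cell Viability Assay. Parental NCI-H2228 cells and drug-tolerant persisters (1000 nM targeted drug, 13 days) in 384-well plates received the 3114-agent TargetMol anti-cancer compound library at 100 nM, or DMSO, and were read 6 days later.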

Compound	cell viability
CC(C)=CCC[C@](C)(O[C@@H]1O[C@H](CO)[C@@H](O)[C@H](O)[C@H]1O)[C@H]1CC[C@]2(C)[C@@H]1[C@H](O)C[C@@H]1[C@@]3(C)CC[C@H](O)C(C)(C)[C@@H]3[C@@H](O[C@@H]3O[C@H](CO)[C@@H](O)[C@H](O)[C@H]3O[C@@H]3O[C@@H](C)[C@H](O)[C@@H](O)[C@H]3O)C[C@]12C [Ginsenoside Re]	0.852
C[C@H]1CNC(=O)c2cnn3ccc(nc23)N[C@H](C)c2cc(F)ccc2O1	0.904
NC(=O)c1nc(-c2c(F)cccc2Cl)oc1Nc1ccc(C(=O)N2CCOCC2)cc1	0.929
C=C(C)[C@@H]1CC[C@]2(C(=O)O)CC[C@]3(C)[C@H](CC[C@@H]4[C@@]5(C)CCC(=O)C(C)(C)[C@@H]5CC[C@]43C)[C@@H]12 [Betulonic acid]	1.08
O=C(Nc1ccc(C(O)(C(F)(F)F)C(F)(F)F)cc1)c1ccc(C(F)(F)F)cc1	0.963
NNC(=O)c1ccccn1 [2-Picolinyl hydrazide]	1.02
Clc1ccc(NN=C(c2ccccc2)c2ccccn2)nc1	0.74
CN(C)C(=S)NN=C(c1ccccn1)c1ccccn1	0.45
CC1=C(C(=O)Nc2ccc3[nH]ncc3c2)C(c2ccc(F)cc2)NC(=O)N1 (stereo not given)	1.09
CN1CCN(c2ccc(-c3ccncc3-c3cc(F)c(O)c(F)c3)cc2)CC1	1.11
COc1ccc(CNc2nc(N3CCC[C@H]3CO)ncc2C(=O)NCc2ncccn2)cc1Cl [Avanafil]	0.984
CCc1cnn2c(NCc3ccc[n+]([O-])c3)cc(N3CCCC[C@H]3CCO)nc12 [Dinaciclib]	0.17
COc1cc2c3cc1Oc1c(OC)c(OC)cc4c1[C@@H](Cc1ccc(O)c(c1)Oc1ccc(cc1)C[C@@H]3N(C)CC2)N(C)CC4 [Berbamine]	1.09
CC(=O)Oc1cc(C)c(OC(C)=O)c2ccccc12 [Menadiol Diacetate]	1.11
COc1ccc(/C(C#N)=C/c2ccc(N3CCC(O)CC3)s2)cc1OC	0.953
CN(C)C/C=C/C(=O)Nc1ccc(C(=O)N2CCC[C@@H](Nc3ncc(Cl)c(-c4c[nH]c5ccccc45)n3)C2)cc1	0.437
CN(C)C/C=C/C(=O)Nc1ccc(C(=O)Nc2cccc(Nc3ncc(Cl)c(-c4c[nH]c5ccccc45)n3)c2)cc1	0.346
Cc1cc(NC(=O)c2cccc(NC(=O)/C=C/CN(C)C)c2)ccc1Nc1nccc(-c2cccnc2)n1	0.841
Cc1cc(C(=O)Nc2nc3cccc(Cl)c3n2[C@@H]2CCCCN(C(=O)/C=C/CN(C)C)C2)ccn1 [Nazartinib]	0.907
COc1cc(N2CCC(N3CCN(C)CC3)CC2)ccc1Nc1ncc(Cl)c(-c2c[nH]c3ccccc23)n1	0.893
CCOc1cc2ncc(C#N)c(Nc3ccc(F)c(Cl)c3)c2cc1NC(=O)/C=C/CN(C)C [Pelitinib]	0.507
COc1ccc(C(c2c[nH]c3ccccc23)c2c[nH]c3ccccc23)cc1	1.04
CC1(C)CC[C@]2(C(=O)O)CC[C@]3(C)C(=CC[C@@H]4[C@@]5(C)C[C@@H](O)[C@H](O)C(C)(C)[C@@H]5CC[C@]43C)[C@@H]2C1 [Maslinic acid]	0.962
CC(=O)c1ccc(NC2=C(Cl)C(=O)c3ccccc3C2=O)cc1	0.908
COC(=O)c1cc(O)c(O)c(O)c1 [Methyl gallate]	1.07

Compound	cell viability
OC1CCC(Oc2cccc3cnc(Nc4ccc5nc[nH]c5c4)nc23)CC1 (stereo not given)	1.02
Cc1nn(C)cc1-c1nc2c(N3CCN(Cc4ccc(Cl)cc4)CC3)c(Cl)cnc2[nH]1	0.998
CCCCC/C=C\C/C=C\CCCCCCCC(=O)O [Linoleic acid]	0.87
Cc1c(C)c(NCC(=O)N(C)C2CCN(Cc3ccc(C(N)=O)cc3)CC2)c(C)c(C)c1N	0.837
O=C(Nc1ccc(CN2CCOCC2)cc1)c1ccc(-c2cccc(Cl)c2)o1	0.816
COCCN1CCN(Cc2ccc(-c3n[nH]c4c3C(=O)c3c(NC(=O)NN5CCOCC5)cccc3-4)cc2)CC1	0.3
CCNC(=O)c1noc(-c2cc(C(C)C)c(O)cc2O)c1-c1ccc(CN2CCOCC2)cc1 [Luminespib]	0.48
CONC(=O)Nc1ccc(-c2sc3c(c2CN(C)C)c(=O)n(-c2ccc(OC)nn2)c(=O)n3Cc2c(F)cccc2F)cc1 [Relugolix]	1.12
COc1ccc(S(=O)(=O)/N=C2\C=CC=C\C2=C/C=C2C=CN(O)C=C2)cc1	0.935
COC(=O)c1c2c(c3ccccc3c1O)OC(C)(C)C=C2 [Mollugin]	1.05
Cc1c(O)c(C)c2c(c1O)C(=O)C[C@@H](c1ccc(O)cc1)O2 [Farrerol]	0.874
Cc1nc(Nc2ncc(C(=O)Nc3c(C)cccc3Cl)s2)cc(N2CCN(CCO)CC2)n1 [Dasatinib monohydrate]	0.489
CN1CCN(CCCNc2ncc(Cl)c(-c3cc4c(C(=O)NC5CC5)cccc4s3)n2)CC1	0.958
Cc1cc(Nc2cc(N3CCN(C)CC3)nc(Sc3ccc(NC(=O)C4CC4)cc3)n2)n[nH]1 [Tozasertib]	0.762
Cc1nc(Nc2ncc(C(=O)Nc3c(C)cccc3Cl)s2)cc(N2CCN(CCO)CC2)n1 [Dasatinib]	0.348
Cc1nn2c([nH]c(=O)c3cccnc32)c1C#N	1.02
O=C(NOCCO)c1cc(CN2OCCCC2=O)c(F)c(F)c1Nc1ccc(I)cc1F	0.84
CC(C)n1nc(-c2ccc3oc(N)nc3c2)c2c(N)ncnc21	0.37
CC(C)n1nc(-c2cc3cc(O)ccc3[nH]2)c2c(N)ncnc21 [Torkinib]	0.733
CC(C)Oc1ccc(-c2nn([C@@H](C)c3oc4ccc(F)cc4c(=O)c3-c3cccc(F)c3)c3ncnc(N)c23)cc1F	0.937
Nc1ccc(-c2cnc(N)c(-c3ccc(Cl)cc3)c2)cn1	1.07
Oc1cc(-c2nc(-c3ccccc3)[nH]c2-c2ccncc2)ccc1Cl	1.22
CC(C)CN(CC(=O)N1CCN(CC(OCc2ccc3ccccc3c2)c2ccc(Cl)cc2Cl)CC1)CC(C)C (stereo not given)	1.12
CC(=O)O[C@H]1CC(=O)OC(C)(C)[C@@H]2CC(=O)[C@]3(C)[C@H](CC[C@@]4(C)[C@@H](c5ccoc5)OC(=O)[C@H]5O[C@]543)[C@@]12C [Nomilin]	1.15
CC(=O)O[C@@H]1C[C@H](O)[C@@]23CO[C@@H](O)[C@]1(C)[C@@H]2C[C@@H](O)[C@]1(C)[C@@H]3C(=O)[C@H](OC(C)=O)[C@@]2(C)[C@H](c3ccoc3)C[C@H]3O[C@]321 [Toosendanin]	0.408

Compound	cell viability
C[C@H](O)[C@@H](O)[C@@H](O)[C@H](O)C=O [L-(-)-Fucose]	1.09
O=C(O)c1ccc(S(=O)(=O)N(Cc2ccc(OC(F)(F)F)cc2)c2ncc(C(F)(F)F)cc2Cl)cc1	0.969
O=C(Nc1ccc2[nH]nc(-c3ccncc3)c2c1)[C@@H]1CCN(CC(=O)N2CCN(c3ccc(-c4ncccn4)cc3)CC2)C1	0.831
COc1ccccc1C(=O)Nc1cc2c(cc1N1CCCCC1)n(C)c(=O)n2C	0.977
CC(=O)O[C@H](CC=C(C)C)C1=CC(=O)c2c(O)ccc(O)c2C1=O [Acetyl shikonin]	1.05
Cc1nc(Nc2ccc(F)cc2)nc(N2CCc3ccccc3C2C)c1C (stereo not given) [Revaprazan hydrochloride]	0.852
Cc1cc(C(=O)Nc2cccc(C(=O)Nc3cccc(C(F)(F)F)c3)c2)on1	1.1
Cc1ccc(C(=O)Nc2cccc(C(F)(F)F)c2)cc1Nc1nc(-c2cccnc2)nc2c1cnn2C	0.974
Cc1cc(Nc2ncc3c(n2)N(C)C(=O)N(c2cc(NC(=O)c4cccc(C(F)(F)F)c4)ccc2C)C3)n(C)n1 [Pluripotin]	0.301
COc1cc2nccc(Oc3ccc(NC(=O)c4cn(C(C)C)c(=O)n(-c5ccc(F)cc5)c4=O)cc3F)c2cc1OC	0.893
COC1(c2sc3c(N4CCOCC4)nc(-c4cnc(N)nc4)nc3c2C)COC1	0.496
Cc1c(CN2CCN(C(=O)[C@H](C)O)CC2)sc2c(N3CCOCC3)nc(-c3cnc(N)nc3)nc12 [Apitolisib]	0.434
Cc1c(CN2CCN(S(C)(=O)=O)CC2)sc2c(N3CCOCC3)nc(-c3cnc(N)nc3)nc12	0.514
CONC(=O)c1ccccc1Nc1cc(Nc2cc(C)nn2C(C)C)ncc1Cl	0.889
CCC(=O)N1CC[C@H](Nc2ncnc3c2CN(c2cnc(OC)c(C(F)(F)F)c2)CC3)C1 [Leniolisib]	0.904
COc1ccc(-c2ccc3ncc4c(c3c2)n(-c2ccc(N3CCNCC3)c(C(F)(F)F)c2)c(=O)n4C)cn1	0.373
Nc1ccc(-c2ccc3ncc4ccc(=O)n(-c5cccc(C(F)(F)F)c5)c4c3c2)cn1 [Torin 2]	0.414
CCC(=O)N1CCN(c2ccc(-n3c(=O)ccc4cnc5ccc(-c6cnc7ccccc7c6)cc5c43)cc2C(F)(F)F)CC1 [Torin 1]	0.437
CC(C)n1c(=O)n(C)c2cnc3cc(F)c(-c4ccc(OCCCN5CCCCC5)nc4)cc3c21	0.883
CN(C)CCCOc1ccc(-c2ccc3ncc4c(c3c2)n(C2CCOCC2)c(=O)n4C)cn1	0.878
Cn1cc(C2=C(c3cccc(N)c3)C(=O)NC2=O)c2ccccc21	0.932
Cc1nc2cccc(N)c2c(=O)n1C1CCC(=O)NC1=O (stereo not given) [Avadomide]	0.982
O=C([O-])CN(CCN(CC(=O)[O-])CC(=O)O)CC(=O)[O-].[Na+].[Na+].[Na+] [Edetate Trisodium]	1.15
O=C(NO)c1cnc(NC2(c3ccccc3)CC2)nc1	1.01
C=CC(=O)Nc1cccc(Oc2nc(Nc3ccc(N4CCN(C)CC4)c(F)c3)nc3[nH]ccc23)c1 [Avitinib]	0.747
